Assay results as given in PubChem BioAssay AID1159580 (chemical genetic matrix, 2015).
“And” between values parts separate entries of the source, which are not always exact repeats. Identical values can stand only once. About 2,000 (36%) of roughly 5,500 compounds were called active. Inconclusive results (about 18%) are left out. Cut-off read from the data, not from the text of the source: active = normalized growth mostly below about 0.91 (no sharp cut-off); inconclusive = no clear call, values can overlap the other calls; inactive = mostly above about 0.92. The list shows a part of the results.

Assay: chemical genetic growth profiling, strain panel (AID 1159580);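 note: tested at 20 µM; growth read once vehicle control cultures reached saturation at 30 °C; 1 = growth at the plate median or of vehicle wells; lower values mean less growth of the strain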
Settings: S. cerevisiae deletion strains, growth OD

Measured: normalized growth

Nc1ccc(N=Nc2ccccc2)c(N)n1
inactive: locus YAL013W, strain DEP1, stronger effect = lower value 0.984 | locus YBR171W, strain sec66, stronger effect = lower value 0.96 | locus YBR229C, strain ROT2, stronger effect = lower value 1 | locus YCL029C, strain bik1, stronger effect = lower value 1.03 | locus YCR088W, strain abp1, stronger effect = lower value 0.945 | locus YDL005C, strain med2, stronger effect = lower value 1 | locus YDL035C, strain GPR1, stronger effect = lower value 0.932 | locus YDL040C, strain nat1, stronger effect = lower value 0.978 | locus YDL074C, strain BRE1, stronger effect = lower value 0.866 | locus YDL101C, strain DUN1, stronger effect = lower value 0.968 | locus YDL134C, strain PPH21, stronger effect = lower value 0.999 | locus YDL185W, strain tfp1, stronger effect = lower value 0.998 | locus YDR001C, strain nth1, stronger effect = lower value 1 | locus YDR101C, strain arx1, stronger effect = lower value 0.995 | locus YDR150W, strain NUM1, stronger effect = lower value 1.01 | locus YDR159W, strain sac3, stronger effect = lower value 0.884 | locus YDR162C, strain NBP2, stronger effect = lower value 0.939 | locus YDR318W, strain mcm21, stronger effect = lower value 0.951 | locus YDR388W, stronger effect = lower value 0.997 | locus YDR502C, strain sam2, stronger effect = lower value 0.954 | locus YEL037C, strain rad23, stronger effect = lower value 0.922 | locus YEL061C, strain CIN8, stronger effect = lower value 0.997 | locus YER110C, stronger effect = lower value 1.01 | locus YER155C, strain BEM2, stronger effect = lower value 1.03 | locus YER167W, strain BCK2, stronger effect = lower value 1.02 | locus YGL078C, strain dbp3, stronger effect = lower value 0.937 | locus YGL086W, strain mad1, stronger effect = lower value 0.971 | locus YGL167C, strain pmr1, stronger effect = lower value 0.977 | locus YGL248W, strain PDE1, stronger effect = lower value 0.989 | locus YGR078C, strain PAC10, stronger effect = lower value 0.918 | locus YGR229C, strain SMI1, stronger effect = lower value 0.996 | locus YGR252W, strain gcn5, stronger effect = lower value 0.943 | locus YHR030C, strain SLT2, stronger effect = lower value 0.995 and 0.956 | locus YHR079C, strain IRE1 (second series), stronger effect = lower value 0.99 | locus YHR079C, strain IRE1, stronger effect = lower value 0.965 | locus YHR094C, strain hxt1, stronger effect = lower value 1.02 | locus YHR129C, strain ARP1, stronger effect = lower value 1.01 | locus YHR200W, strain rpn10, stronger effect = lower value 0.983 | locus YIL066C, strain RNR3, stronger effect = lower value 0.956 | locus YIL073C, strain SPO22, stronger effect = lower value 0.972 | locus YIL125W, strain kgd1, stronger effect = lower value 1.02 | locus YIR030C, strain dcg1, stronger effect = lower value 1.02 | locus YJL092W, strain hpr5, stronger effect = lower value 0.945 | locus YJL095W, strain BCK1, stronger effect = lower value 0.833 and 0.952 | locus YJL115W, strain asf1, stronger effect = lower value 1.01 | locus YJL134W, strain LCB3, stronger effect = lower value 1 | locus YJL154C, strain vps35, stronger effect = lower value 0.98 | locus YJL168C, strain set2, stronger effect = lower value 1 | locus YJL187C, strain SWE1 (second series), stronger effect = lower value 0.961 | locus YJR043C, strain POL32, stronger effect = lower value 0.984 | locus YJR066W, strain TOR1, stronger effect = lower value 0.91
active: locus YAL021C, strain ccr4, stronger effect = lower value 0.597 | locus YAL026C, strain drs2, stronger effect = lower value 0.262 | locus YAL030W, strain snc1, stronger effect = lower value 0.909 | locus YBL061C, strain skt5, stronger effect = lower value 0.841 | locus YBR009C, strain hhf1, stronger effect = lower value 0.635 | locus YBR021W, strain FUR4, stronger effect = lower value 1.16 [resistant] | locus YBR023C, strain chs3, stronger effect = lower value 0.764 | locus YBR231C, strain swc5, stronger effect = lower value 0.742 | locus YBR279W, strain paf1, stronger effect = lower value 0.807 | locus YCL011C, strain gbp2, stronger effect = lower value 0.78 | locus YCL016C, strain dcc1, stronger effect = lower value 0.739 | locus YCL069W, strain vba3, stronger effect = lower value 0.725 | locus YDL192W, strain arf1, stronger effect = lower value 0.901 | locus YDR069C, strain doa4, stronger effect = lower value 0.846 | locus YDR137W, strain rgp1, stronger effect = lower value 0.351 | locus YDR195W, strain ref2 1.61 [resistant] | locus YDR297W, strain sur2, stronger effect = lower value 0.828 | locus YDR334W, strain swr1, stronger effect = lower value 0.833 | locus YDR335W, strain msn5, stronger effect = lower value 0.785 | locus YDR392W, strain spt3, stronger effect = lower value 0.6 | locus YEL003W, strain gim4, stronger effect = lower value 0.712 | locus YEL061C, strain CIN8 (second series), stronger effect = lower value 0.838 | locus YER015W, strain faa2, stronger effect = lower value 0.794 | locus YER016W, strain bim1, stronger effect = lower value 0.853 | locus YER111C, strain swi4, stronger effect = lower value 0.801 | locus YER155C, strain BEM2 (second series), stronger effect = lower value 0.226 | locus YFR010W, strain ubp6, stronger effect = lower value 0.862 | locus YGL173C, strain kem1, stronger effect = lower value 0.668 | locus YGL227W, strain vid30, stronger effect = lower value 0.83 | locus YGL240W, strain doc1, stronger effect = lower value 0.832 | locus YGL253W, strain hxk2, stronger effect = lower value 0.695 | locus YGR135W, strain pre9, stronger effect = lower value 0.854 | locus YHR013C, strain ard1, stronger effect = lower value 0.573 | locus YHR027C, strain rpn1, stronger effect = lower value 0.798 | locus YHR142W, strain chs7, stronger effect = lower value 0.543 | locus YJL095W, strain BCK1 (second series), stronger effect = lower value 0.478 | locus YJL129C, strain trk1, stronger effect = lower value 1.14 [resistant] | locus YJL164C, strain tpk1, stronger effect = lower value 0.759 | locus YJL166W, strain qcr8, stronger effect = lower value 0.494 | locus YJL187C, strain SWE1, stronger effect = lower value 0.727
